# Shown are actives, neighbours in structure and some others; about 2.4% of the full set was active somewhere.
# D2 PAM-1 – Beta-Arrestin HTS for Positive Allosteric Modulators of the Human D2 Dopamine Receptor: Potentiators; D(2) dopamine receptor (Homo sapiens), P14416; DiscoveRx D2 beta-arrestin cells, luminescence, 90 min; 100% = 57 uM dopamine signal; potentiation, % (concentration not given with the values); 360,000 compounds, 0.23% hits; AID 624464, 2012; in the data active = potentiation above about 50%; inconclusive = mostly about 30% to 49%
# Target sequence (P14416 whole entry, looked up): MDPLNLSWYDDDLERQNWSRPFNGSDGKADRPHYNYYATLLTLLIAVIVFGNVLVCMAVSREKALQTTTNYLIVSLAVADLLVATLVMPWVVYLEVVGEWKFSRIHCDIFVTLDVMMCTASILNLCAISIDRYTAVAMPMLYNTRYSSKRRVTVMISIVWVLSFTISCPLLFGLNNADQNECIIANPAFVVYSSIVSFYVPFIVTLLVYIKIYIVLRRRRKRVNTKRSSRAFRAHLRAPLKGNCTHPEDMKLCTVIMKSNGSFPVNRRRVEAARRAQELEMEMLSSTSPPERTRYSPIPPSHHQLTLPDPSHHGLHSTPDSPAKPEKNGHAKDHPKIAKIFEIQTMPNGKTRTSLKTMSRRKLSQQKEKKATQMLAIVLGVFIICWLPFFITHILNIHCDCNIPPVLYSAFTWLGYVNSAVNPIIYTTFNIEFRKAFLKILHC
#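 PathHunter D2 cells, attached overnight at 37 deg C, received compound in DMSO plus dopamine at EC20 (50 nM final) for 90 min at 37 deg C. Beta-arrestin recruitment was read as luminescence after 1 h with detection reagent at ambient temperature.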
# D2 antag – HTS Assay for Allosteric Antagonists of the Human D2 Dopamine Receptor: Primary Screen for Antagonists | HEK293 TREx D2 cells, calcium flux, dopamine EC80 | inhibition, % at 10 µM | 340,000 compounds, 2% hits | AID 485344, 2010; in the data active = inhibition above about 30%; inactive = below that, where a call was filed; note: 0% is about no effect
#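 HEK293 T-REx D2 cells, tet-induced, calcium dye no-wash. Cpd pintool add, 180 s kinetic, then EC80 DA, 180 s kinetic. Ca flux read.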
# D2 ag-1 – Beta-Arrestin HTS for Positive Allosteric Modulators of the Human D2 Dopamine Receptor: Agonists; D(2) dopamine receptor (Homo sapiens), P14416; AID 624465, 2012; 360,000 compounds, 0.084% hits; activation, % (concentration not given with the values); DiscoveRx PathHunter D2 beta-arrestin, luminescence, 90 min; 100% = 57 uM dopamine signal; in the data active = activation above about 40%; inconclusive = between about 15% and that limit
#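 Agonist mode: compounds alone added to overnight-plated D2 PathHunter cells for 90 min at 37 C, with 57 uM final dopamine (EC100) defining full response. Beta-arrestin recruitment detected by chemiluminescent reagent, read after 1 h at ambient temperature.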
# D2 ag-2 – HTS Assay for Allosteric Agonists of the Human D2 Dopamine Receptor: Primary Screen for Agonists | HEK293 T-REx D2 cells, calcium flux agonist mode | AID 485358, 2010 | activation, % at 2 µM | 340,000 compounds, 0.53% hits;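 active = activation over 3 SD above normal in the single-dose calcium agonist read, cut at about 30% in these data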; note: 0% is about no effect
#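 Agonism scored from kinetic calcium signal (1 read/sec, 180 s) following compound pin transfer, after a 10 s baseline. Cells: HEK293 Trex line expressing inducible D2 receptor coupled to calcium, dye-loaded after overnight culture at 30 C.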
# D2 PAM-2 – HTS Assay for Positive Allosteric Modulators of the Human D2 Dopamine Receptor: Primary Screen for Potentiators. D(2) dopamine receptor (Homo sapiens), P14416. HEK293 T-REx D2, calcium flux, EC20 dopamine potentiation. potentiation, % at 10 µM. 340,000 compounds, 0.34% hits;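 active = potentiation over 3 SD above the plate norm, cut at about 30% in these data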; note: 0% is about no effect
#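 Primary screen. Calcium kinetics in induced HEK293 T-REx D2 cells: compound pre-addition 180 s, EC20 dopamine, 180 s more.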
# D3 ag – qHTS of D3 Dopamine Receptor Agonist: D3 Dopamine Receptor B-arrestin Agonist Confirmatory Assay; shares compounds with D2 ag-2; DiscoveRx D3 beta-arrestin cells, luminescence, 90 min; Potency, µM (top dose mostly 76.9 µM), for the others: top-dose activation, usual class: activators; 2,300 compounds, 4% hits;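 note: potency is the fitted concentration of half-maximal effect; 100% = dopamine control response; nearly all actives have a fitted effect of over 70% in size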
# D2 ag-3 – qHTS of D3 Dopamine Receptor Agonist: D2 Dopamine Receptor B-arrestin Agonist Counterscreen | shares compounds with D2 ag-2 | DiscoveRx PathHunter D2 beta-arrestin, luminescence, 90 min; response scale: percent relative to full dopamine signal | Potency, µM (titrated, usually from 76.9 µM), for inactives: at the top dose activation, usual class: activators | 2,300 compounds, 5.9% hits | AID 720507, 2013; note: potency is the fitted concentration of half-maximal effect; % of control where 0% means no effect; nearly all actives have a fitted effect of over 70% in size
# Numbers without * were called inactive; ? = inconclusive; . = no result given. Unless noted, calls come from the whole dose curve; as a rule, active = well fitted activation curve with a large enough effect; inconclusive = small, poorly fitted or top-dose-only effect; inactive = flat fitted curve, though single readings scatter.
SMILES,D2 PAM-1,D2 antag,D2 ag-1,D2 ag-2,D2 PAM-2,D3 ag,D2 ag-3
CC(C(=O)N(C)Cc1ccccc1)N1CCN(C/C=C/c2ccccc2)CC1 (stereo not given),-4.1,68.7*,?,68.6*,-15.7,?,?
CSc1ccc(CN(C)C(=O)C2CCN(C(=O)Nc3ccccc3)CC2)cc1,-1.6,21.9,-0.2,0.0,16.1,.,.
COc1cccc(NC(=O)CN(C)C(=O)CCC(=O)c2cc(C)sc2C)c1,-10.0,-20.4,2.2,-1.3,9.0,-3.9%,-2.0%
CCCCCCCC(=O)N/N=C(\C)c1ccc(N)cc1,.,12.0,.,0.0,4.8,.,.
O=C(/C=C/c1cccs1)NC1CCCC1,-7.7,4.9,-2.8,-0.3,20.1,.,.
COc1ccc(CN2CCN(c3ccccn3)CC2)c(OC)c1C,12.6,.,13.4,.,.,0.3%,?
COc1ccc(C(=O)NC(=S)Nc2ccc3[nH]c(=O)[nH]c3c2)c(OC)c1,-7.5,.,-8.1,.,.,.,.
O=C(c1cccs1)N1CCN(Cc2cccnc2)CC1,13.9,58.8*,?,60.0*,-6.1,-0.6%,?
CCN(c1ccccc1)S(=O)(=O)c1ccc(Cl)c(NC(=O)CN2CCCCCC2)c1,-4.9,0.8,1.7,1.0,-10.0,.,.
COCCN(C(=O)C1=COCCO1)c1c(N)n(CC(C)C)c(=O)[nH]c1=O,-2.6,-0.1,6.5,0.5,-1.2,-4.5%,22.5%
O=C(CCc1nnc2n(Cc3ccccc3Cl)c(=O)c3ccccc3n12)NCCCN1CCOCC1,-9.8,-8.2,-0.7,1.2,-4.9,.,.
COc1ccc(CCNC(=O)C2C3CCC(C3)C2C(=O)O)cc1OC (stereo not given),-2.8,-3.7,7.2,0.2,3.8,.,.
Cc1nc2sc(C(c3ccccc3)N3CCN(C(=O)c4ccco4)CC3)c(O)n2n1 (stereo not given),-12.2,10.0,-0.8,62.4*,-27.5,-2.8%,-3.7%
CCCCN(CC)CCCNC(=S)Nc1ccc2nc(N3CCN(C)CC3)cc(C)c2c1,-4.8,39.6*,7.1,71.4*,-28.6,23.9%,21.0%
CCOc1nc(C)ccc1-c1noc(-c2ccccn2)n1,-20.0,-7.9,-1.1,2.3,11.8,.,.
O=C1NCCN(CC2CCN(CC3CCCC3)CC2)C1=O,-7.3,.,-6.6,.,.,.,.
CCOC(=O)C(NCCc1ccccc1)(NC(=O)CC)C(F)(F)F (stereo not given),5.9,-8.3,3.2,1.9,-6.3,0.4%,0.6%
COc1ccccc1CNC(=O)COC(=O)c1nc(Cl)ccc1Cl,3.6,.,-2.7,.,4.5,.,.
CN(c1ccc(C(=O)N2CCN(Cc3ccccc3)CC2)cc1)S(=O)(=O)c1ccccc1,9.8,60.7*,?,66.6*,-23.6,2.1%,?
c1ccc(N2CCN(Cc3cn4cccnc4n3)CC2)cc1,-4.5,48.5*,0.0,53.0*,-24.0,1.3%,23.2%
O=C(NCc1ccncc1)c1ccc(NS(=O)(=O)c2ccc(F)cc2)cc1,-8.2,.,0.9,.,.,-3.1%,-4.6%
CCOCCCN1C(=O)c2ccccc2CC1(C)C(=O)NC1CCCCC1 (stereo not given),.,.,.,0.1,-2.9,.,.
Cc1cccc(C(=O)NNC(=S)NC(=O)c2cccs2)c1,-17.7,15.8,-6.7,26.1,3.9,-10.0%,-9.8%
COc1cc(C2NC(=O)c3c(sc4c3CCN(C)C4)N2)cc(Br)c1OC(=O)c1ccc(C)cc1 (stereo not given),.,.,.,1.0,3.9,.,.
O=S1(=O)CC(N2CCN(CC3CC3)CC2)CN1Cc1ccccc1 (stereo not given),-13.6,.,-4.4,.,.,.,.
SMILES,D2 PAM-1,D2 antag,D2 ag-1,D2 ag-2,D2 PAM-2,D3 ag,D2 ag-3
Cc1cc(=O)[nH]c2nnc(SCc3ccc(Cl)cc3)n12,.,.,.,0.6,2.7,.,.
Cc1ccc2c(c1)[C@H]1[C@H](CO2)[C@H](c2ccccc2)[C@]2(C)C(=O)N(Cc3ccc(Cl)cc3)CC(=O)N12,-6.9,-1.8,-1.9,0.2,9.5,-8.7%,-4.5%
CCCC(=O)Nc1ccc2c(c1)nc(CCN1CCN(c3ccccn3)CC1)n2C,-9.9,46.8*,7.7,67.3*,-21.8,?,?
CN(C(=O)c1ccc(NC(=O)Cc2ccc(NC(=O)C3CCN(C(=O)c4ccccc4)CC3)cc2)cc1)C1CC1,-13.8,-2.5,-4.1,0.6,2.4,-3.6%,-4.5%
Cn1cc(Br)c(C(=O)NC(=S)Nc2ccc(S(N)(=O)=O)cc2)n1,-7.9,3.0,-2.1,-1.0,3.6,.,.
O=C(c1cccs1)N1CCN(CCCc2ccccc2)CC1,-9.6,58.8*,2.3,35.9*,-12.6,15.4%,9.4%
COc1cc(NC(=O)CCCn2c(=O)oc3ccccc32)cc(OC)c1,-9.5,.,-0.8,.,.,.,.
CN(CC(=O)Nc1ccc(C#N)cc1)Cc1ccc(Cl)c(Cl)c1,-7.3,-18.2,-0.8,-0.4,-6.8,.,.
CCC(=O)Nc1nc2c(OC)ccc(OC)c2s1,-2.3,-9.3,-2.1,-0.4,-0.9,.,.
OC(COc1ccccc1)CN1CCN(c2ncccn2)CC1 (stereo not given),-8.1,38.7*,-0.3,9.0,-5.2,15.0%,9.7%
COCCN(C(=O)c1ccc(COc2ccccc2)o1)c1c(N)n(CC(C)C)c(=O)[nH]c1=O,-14.7,-13.2,3.6,-0.2,1.4,-7.4%,-2.4%
C=CCc1cc(C)ccc1OCC(O)CN1CCN(c2ccccc2)CC1 (stereo not given),-13.1,79.9*,6.0,61.9*,-27.9,0.631µM*,14.2%
Cc1ccc(S(=O)(=O)Nc2nc3c(s2)C(=O)CC(C)(C)C3)cc1,-0.9,-11.8,-4.6,-0.5,-3.6,.,.
COc1ccc(S(=O)(=O)N2CCOCC2)cc1NC(=O)COC(=O)CCS(=O)(=O)c1ccc(C)cc1,-8.7,.,-3.9,.,.,.,.
CCN(CC)S(=O)(=O)c1ccc(Cl)c(C(=O)NC2CCN(Cc3ccccc3)CC2)c1,-33.9,25.5,-1.2,0.0,-19.9,.,.

# Bioassay records deposited in PubChem by National Center for Advancing Translational Sciences (NCATS).
